Experiment [1] deals with Androgen receptor (Homo sapiens) (UniProt P10275). Description: ATG_AR_TRANS: Attagene TRANS-FACTORIAL HepG2 Assay for human Androgen Receptor (AR) (AID 2282973). As to conditions: HepG2 Attagene TRANS-FACTORIAL AR reporter transcription. In outline: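 HepG2 cells transiently transfected with AR-Gal4 chimera and GAL4-UAS reporter units; chemical exposure 24 h. Reporter mRNA quantified by RT-PCR with fluorescent labelling and capillary electrophoresis; gain-of-signal fitted against DMSO.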

Experiment [2] can be described thus: Tanguay_ZF_120hpf_MUSC: Oregon State University Tanguay Lab 120 Hour Post-fertilization zebrafish Assay for Muscle Malformation (AID 2284401; active means hit-call score of the fitted dose curve at least 0.9, where 1 is the maximum; inactive means score below 0.9). In outline:
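Dechorionated Tropical 5D wild-type zebrafish embryos exposed statically from 6 to 120 hpf at 28C, one per well, in 0.64% DMSO. Muscle malformation scored present/absent by brightfield microscopy at 120 hpf, fitted against DMSO.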

The target of experiment [3] is Cytochrome P450 2C18 (Homo sapiens) (UniProt P33260). Put plainly: NVS_ADME_hCYP2C18: NovaScreen (NVS) CYP450-related Enzyme Activity (ADME) Assay for human CYP2C18 (AID 2283103; active means hit-call score of the fitted dose curve at least 0.9, where 1 is the maximum; inactive means score below 0.9). In outline:
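Cell-free recombinant human CYP2C18 with fluorogenic substrate; fluorescence intensity read 0.5 h after dosing. Single-point screen at 10 uM in duplicate, then concentration-response up to 20 uM; loss of signal fitted against acetonitrile baseline.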

A further experiment relates to rat CYP2B1, gene 24300. Description: NVS_ADME_rCYP2B1: NovaScreen (NVS) CYP450-related Enzyme Activity (ADME) Assay for rat CYP2B1 (AID 2283117). A digest of the protocol: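 Recombinant rat CYP2B1 with fluorogenic substrate, read at 0.75 h. Primary screen in duplicate at 10 uM; compounds meeting threshold (e.g., 30% inhibition) re-run in concentration-response up to 20 uM. Fitted against acetonitrile control.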

Experiment [4] deals with rat CYP2C12, Cyp2c12 (gene 25011) (UniProt P11510). Description: NVS_ADME_rCYP2C12: NovaScreen (NVS) CYP450-related Enzyme Activity (ADME) Assay for rat CYP2C12 (AID 2283119). In outline: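 Cell-free recombinant rat CYP2C12 activity read by fluorescence 0.5 h after dosing; loss of signal versus acetonitrile control. Primary screen in duplicate at 10 uM; actives then run in concentration-response format.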

Experiment [5] has as its target rat CYP2D1, Cyp2d1 (gene 266684) (UniProt P10633). Description: NVS_ADME_rCYP2D1: NovaScreen (NVS) CYP450-related Enzyme Activity (ADME) Assay for rat CYP2D1 (AID 2283122). In outline:
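Cell-free fluorescence enzyme-activity assay on extracted rat CYP2D1 protein, read 0.75 h after dosing. Primary screen in duplicate at 10 uM; qualifying chemicals then run in concentration-response to 20 uM max, loss-of-signal versus acetonitrile baseline.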

Experiment [6] deals with human Raf-1 Proto-Oncogene, serine/threonine Kinase (RAF1), RAF1 (gene 5894) (UniProt P04049). Description: NVS_ENZ_hRAF1: NovaScreen (NVS) Enzymatic Assay for human Raf-1 Proto-Oncogene, serine/threonine Kinase (RAF1) (AID 2283216). In outline: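 Cell-free recombinant kinase with specific fluorescent substrate, product separated by electrophoretic mobility shift; read 1 h after dosing. Primary screen at 25 uM in duplicate; hits then run in concentration-response up to 50 uM, fitted as loss of signal versus DMSO.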

Experiment [7] concerns the target human CYP4F12, CYP4F12 (gene 66002) (UniProt Q9HCS2). Description: NVS_ADME_hCYP4F12: NovaScreen (NVS) CYP450-related Enzyme Activity (ADME) Assay for human CYP4F12 (AID 2283111). A digest of the protocol: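 Cell-free fluorescence assay of recombinant human CYP4F12 activity on a specific substrate, read 0.5 h after dosing. Primary screen in duplicate at 10 uM, then concentration series for actives; loss of signal fitted against acetonitrile negative control.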

Experiment [8] deals with human Acetylcholinesterase (AChE), ACHE (gene 43) (UniProt P22303). Put plainly: NVS_ENZ_hAChE: NovaScreen (NVS) Enzymatic Assay for human Acetylcholinesterase (AChE) (AID 2283129). In outline:
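Cell-free colorimetric enzyme-activity assay; compounds read 0.33 hour after dosing, loss of signal vs DMSO baseline. Primary screen in duplicate at 25 uM single concentration, with active compounds retested in concentration series.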

In experiment [9] the target is human AMP-activated Protein Kinase, alpha 1 (AMPKa1), PRKAA1 (gene 5562) (UniProt Q13131). Put plainly: NVS_ENZ_hAMPKa1: NovaScreen (NVS) Enzymatic Assay for human AMP-activated Protein Kinase, alpha 1 (AMPKa1) (AID 2283130). In outline: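 Recombinant human AMPKα1 activity was measured cell-free by fluorescent substrate conversion with electrophoretic mobility-shift separation, 1 h after dosing. Duplicate single-point screening was at 25 uM; actives (≥30% inhibition) were retested in concentration-response up to 50 uM.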

Experiment [10] deals with human Caspase 2 (CASP2), CASP2 (gene 835) (UniProt P42575). Put plainly: NVS_ENZ_hCASP2: NovaScreen (NVS) Enzymatic Assay for human Caspase 2 (CASP2) (AID 2283135). In outline:
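E. coli-expressed enzyme in a cell-free protease assay, fluorescence read 1 h after dosing. Compounds at 25 uM in duplicate, with concentration-response up to 50 uM for hits; loss of signal against DMSO baseline.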

In experiment [11] the target is human Aurora Kinase A - serine/threonine-protein Kinase 6 (AurA), AURKA (gene 6790) (UniProt O14965). Put plainly: NVS_ENZ_hAurA: NovaScreen (NVS) Enzymatic Assay for human Aurora Kinase A - serine/threonine-protein Kinase 6 (AurA) (AID 2283142). A digest of the protocol: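 Cell-free enzymatic assay with human Aurora A, 1 hour after dosing. Fluorescent substrate turnover detected after electrophoretic mobility shift separation of substrate and product. Screened at 25 uM, actives retested in concentration-response up to 50 uM.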

Experiment [12] addresses human Epidermal Growth Factor Receptor (EGFR), EGFR (gene 1956) (UniProt P00533). Description: NVS_ENZ_hEGFR: NovaScreen (NVS) Enzymatic Assay for human Epidermal Growth Factor Receptor (EGFR) (AID 2283151). A digest of the protocol:
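Cell-free kinase assay, fluorescence plus electrophoretic mobility shift separating substrate and product, read 1 hour after dosing; loss of signal vs DMSO. Duplicate screen at 25 uM, then concentration-response to 50 uM.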

Experiment [13] deals with Protein deacetylase HDAC6 (Homo sapiens) (UniProt Q9UBN7). Put plainly: NVS_ENZ_hHDAC6: NovaScreen (NVS) Enzymatic Assay for human Histone Deacetylase 6 (HDAC6) (AID 2283164). A digest of the protocol:
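Recombinant human HDAC6 with fluorescent substrate, 1 h; product separated from substrate by electrophoretic mobility shift. Primary screen in duplicate at 25 uM; actives retested singly in concentration-response up to 50 uM, fitted relative to DMSO.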

The target in experiment [14] is human IkappaB Kinase alpha (IKKa), CHUK (gene 1147) (UniProt O15111). Description: NVS_ENZ_hIKKa: NovaScreen (NVS) Enzymatic Assay for human IkappaB Kinase alpha (IKKa) (AID 2283167). In outline: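 Cell-free recombinant human IKKa with fluorescent substrate, product separated by electrophoretic mobility shift; read 1 hour after dosing. Primary screen duplicate at 25 uM, actives then concentration-response up to 50 uM; loss of signal relative to DMSO.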

The target in experiment [15] is human MET Proto-Oncogene, Receptor Tyrosine Kinase (MET), MET (gene 4233) (UniProt P08581). Put plainly: NVS_ENZ_hMet: NovaScreen (NVS) Enzymatic Assay for human MET Proto-Oncogene, Receptor Tyrosine Kinase (MET) (AID 2283180). A digest of the protocol:
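Cell-free MET kinase assay using recombinant protein and fluorescent substrate, with mobility-shift separation; read 1 h after dosing. Primary duplicate at 25 uM; actives in singleton concentration-response to 50 uM maximum. Signal loss versus DMSO.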

In experiment [16] the target is human p21 Activated Kinase 4 (PAK4), PAK4 (gene 10298) (UniProt O96013). Put plainly: NVS_ENZ_hPAK4: NovaScreen (NVS) Enzymatic Assay for human p21 Activated Kinase 4 (PAK4) (AID 2283189). In outline: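 Cell-free recombinant human PAK4 activity assay; fluorescent substrate and product separated by electrophoretic mobility shift, read 1 h after dosing. Initially tested in duplicate at 25 uM, relative to DMSO baseline.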

Experiment [17] concerns the target human Protein Tyrosine Phosphatase Non-receptor Type 2 (PTPN2), PTPN2 (gene 5771) (UniProt P17706). Description: NVS_ENZ_hPTPN2: NovaScreen (NVS) Enzymatic Assay for human Protein Tyrosine Phosphatase Non-receptor Type 2 (PTPN2) (AID 2283207). In outline: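 Cell-free recombinant enzyme with fluorescent substrate, product separated by electrophoretic mobility shift; read 1 h after dosing. Primary screen single concentration (25 uM) in duplicate; actives followed in concentration series; loss of signal versus DMSO.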

In experiment [18] the target is rat Monoamine Oxidase, MAO-B, Peripheral (MAOBP), Maob (gene 25750) (UniProt P19643). Description: NVS_ENZ_rMAOBP: NovaScreen (NVS) Enzymatic Assay for rat Monoamine Oxidase, MAO-B, Peripheral (MAOBP) (AID 2283242).
Experiment [19] concerns the target rat Corticotropin Releasing Factor Receptor (CRF), Crhr1 (gene 58959) (UniProt P35353). Description: NVS_GPCR_rCRF: NovaScreen (NVS) G Protein-Coupled Receptor Assay for rat Corticotropin Releasing Factor Receptor (CRF) (AID 2283300). A digest of the protocol: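 Rat cortical membranes used as receptor source in a radioligand competitive displacement binding assay; scintillation read 2 h after dosing. Primary screen run in duplicate at 25 uM; loss of signal versus DMSO baseline indicates binding.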

Consider 7 compounds from PubChem BioAssay (EPA / NIEHS).

SMILES strings stand for the structures. Where “and” joins values, the source holds several entries; their conditions need not be identical. Equal values may be shown once. Results filed as inconclusive are left out. Where a structure was tested more than once in an assay, its records may differ in their call. Calls of active or inactive are those of the source. How the source made its calls, unless noted: active means hit-call score of the fitted dose curve at least 0.9, where 1 is the maximum; inconclusive means response in the unintended direction; inactive means score below 0.9.

Chain of human Epidermal Growth Factor Receptor (EGFR), EGFR (gene 1956) (P00533 whole entry, looked up): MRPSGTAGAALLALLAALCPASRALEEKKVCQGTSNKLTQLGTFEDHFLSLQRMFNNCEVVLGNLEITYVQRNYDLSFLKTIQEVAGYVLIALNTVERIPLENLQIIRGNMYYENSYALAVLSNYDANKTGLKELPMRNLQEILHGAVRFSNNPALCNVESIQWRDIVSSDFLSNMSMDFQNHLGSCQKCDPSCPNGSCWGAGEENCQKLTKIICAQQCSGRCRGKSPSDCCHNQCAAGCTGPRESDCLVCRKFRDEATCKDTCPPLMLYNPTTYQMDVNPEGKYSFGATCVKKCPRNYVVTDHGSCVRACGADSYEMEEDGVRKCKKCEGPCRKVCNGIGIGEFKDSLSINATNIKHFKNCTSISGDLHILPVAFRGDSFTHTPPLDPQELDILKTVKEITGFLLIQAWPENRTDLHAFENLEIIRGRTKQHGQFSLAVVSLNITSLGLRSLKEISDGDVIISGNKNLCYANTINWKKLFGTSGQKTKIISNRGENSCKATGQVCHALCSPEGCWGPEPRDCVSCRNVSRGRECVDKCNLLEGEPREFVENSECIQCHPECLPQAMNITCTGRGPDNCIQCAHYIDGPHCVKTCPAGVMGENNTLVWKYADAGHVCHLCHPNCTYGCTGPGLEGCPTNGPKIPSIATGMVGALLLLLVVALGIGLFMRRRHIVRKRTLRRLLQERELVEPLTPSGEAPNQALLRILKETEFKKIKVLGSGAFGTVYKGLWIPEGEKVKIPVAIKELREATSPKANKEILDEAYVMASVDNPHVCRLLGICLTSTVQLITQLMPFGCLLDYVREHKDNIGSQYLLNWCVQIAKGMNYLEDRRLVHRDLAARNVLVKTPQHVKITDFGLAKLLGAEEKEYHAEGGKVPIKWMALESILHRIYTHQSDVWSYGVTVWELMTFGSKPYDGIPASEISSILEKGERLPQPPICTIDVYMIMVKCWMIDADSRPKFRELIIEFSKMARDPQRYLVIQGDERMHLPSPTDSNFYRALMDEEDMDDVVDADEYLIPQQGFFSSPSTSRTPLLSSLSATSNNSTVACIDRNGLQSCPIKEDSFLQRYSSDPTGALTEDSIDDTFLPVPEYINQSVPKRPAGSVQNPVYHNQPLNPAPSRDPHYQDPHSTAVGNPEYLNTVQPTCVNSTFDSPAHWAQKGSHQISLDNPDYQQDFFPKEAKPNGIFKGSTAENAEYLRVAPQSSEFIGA
Chain of human AMP-activated Protein Kinase, alpha 1 (AMPKa1), PRKAA1 (gene 5562) (Q13131 whole entry, looked up): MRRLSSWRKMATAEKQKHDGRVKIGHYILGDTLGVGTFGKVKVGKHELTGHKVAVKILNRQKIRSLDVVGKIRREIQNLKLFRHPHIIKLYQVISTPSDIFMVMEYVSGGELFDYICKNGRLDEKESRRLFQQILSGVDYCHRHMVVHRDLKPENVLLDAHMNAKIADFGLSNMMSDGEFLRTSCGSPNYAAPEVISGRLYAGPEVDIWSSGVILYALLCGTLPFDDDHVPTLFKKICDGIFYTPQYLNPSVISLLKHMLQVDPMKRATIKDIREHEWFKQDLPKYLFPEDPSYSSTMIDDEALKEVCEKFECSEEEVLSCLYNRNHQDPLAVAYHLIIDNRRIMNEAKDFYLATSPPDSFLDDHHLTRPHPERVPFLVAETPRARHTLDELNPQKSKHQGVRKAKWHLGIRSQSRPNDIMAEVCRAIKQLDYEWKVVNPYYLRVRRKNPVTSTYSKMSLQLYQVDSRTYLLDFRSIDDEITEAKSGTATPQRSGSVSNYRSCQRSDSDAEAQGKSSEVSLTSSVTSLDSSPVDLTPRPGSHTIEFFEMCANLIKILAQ
Chain of human MET Proto-Oncogene, Receptor Tyrosine Kinase (MET), MET (gene 4233) (P08581 whole entry, looked up): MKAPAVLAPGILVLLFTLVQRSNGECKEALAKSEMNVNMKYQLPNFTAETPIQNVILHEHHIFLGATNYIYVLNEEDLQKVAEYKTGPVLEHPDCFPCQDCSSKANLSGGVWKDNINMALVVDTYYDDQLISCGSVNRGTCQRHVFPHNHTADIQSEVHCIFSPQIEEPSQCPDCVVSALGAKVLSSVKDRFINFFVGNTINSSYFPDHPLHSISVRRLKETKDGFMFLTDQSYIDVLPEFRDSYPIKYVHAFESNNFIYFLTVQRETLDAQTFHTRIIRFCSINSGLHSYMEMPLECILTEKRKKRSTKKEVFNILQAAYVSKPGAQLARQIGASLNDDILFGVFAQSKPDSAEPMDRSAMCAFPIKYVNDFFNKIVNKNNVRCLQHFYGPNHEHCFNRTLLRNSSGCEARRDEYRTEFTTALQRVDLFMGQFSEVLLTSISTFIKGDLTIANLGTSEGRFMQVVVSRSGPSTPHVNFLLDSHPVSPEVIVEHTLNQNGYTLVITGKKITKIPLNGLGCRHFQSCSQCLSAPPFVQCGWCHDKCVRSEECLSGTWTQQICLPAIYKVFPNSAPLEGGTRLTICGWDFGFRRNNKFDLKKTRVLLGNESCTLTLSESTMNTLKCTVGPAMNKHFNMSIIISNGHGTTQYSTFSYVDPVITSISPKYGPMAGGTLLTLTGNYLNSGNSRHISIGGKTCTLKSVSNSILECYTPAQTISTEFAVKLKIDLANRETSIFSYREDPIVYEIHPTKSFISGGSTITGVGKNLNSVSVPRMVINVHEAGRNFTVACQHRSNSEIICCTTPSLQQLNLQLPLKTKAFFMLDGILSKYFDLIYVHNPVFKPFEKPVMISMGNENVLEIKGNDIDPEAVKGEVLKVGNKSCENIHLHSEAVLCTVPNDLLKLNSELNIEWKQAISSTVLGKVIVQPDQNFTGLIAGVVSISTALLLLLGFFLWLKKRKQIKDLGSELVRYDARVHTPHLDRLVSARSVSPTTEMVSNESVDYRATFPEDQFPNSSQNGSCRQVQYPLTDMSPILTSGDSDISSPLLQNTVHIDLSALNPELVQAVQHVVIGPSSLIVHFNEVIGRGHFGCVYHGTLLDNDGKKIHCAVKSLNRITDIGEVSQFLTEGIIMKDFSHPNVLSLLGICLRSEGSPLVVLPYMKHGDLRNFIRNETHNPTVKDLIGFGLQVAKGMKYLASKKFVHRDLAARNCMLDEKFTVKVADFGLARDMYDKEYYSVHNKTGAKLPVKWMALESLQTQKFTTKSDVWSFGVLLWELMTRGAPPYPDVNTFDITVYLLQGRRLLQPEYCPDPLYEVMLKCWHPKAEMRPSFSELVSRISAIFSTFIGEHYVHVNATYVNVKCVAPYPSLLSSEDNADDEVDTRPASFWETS
Chain of Androgen receptor (Homo sapiens) (P10275 whole entry, looked up, the tested form may be a part): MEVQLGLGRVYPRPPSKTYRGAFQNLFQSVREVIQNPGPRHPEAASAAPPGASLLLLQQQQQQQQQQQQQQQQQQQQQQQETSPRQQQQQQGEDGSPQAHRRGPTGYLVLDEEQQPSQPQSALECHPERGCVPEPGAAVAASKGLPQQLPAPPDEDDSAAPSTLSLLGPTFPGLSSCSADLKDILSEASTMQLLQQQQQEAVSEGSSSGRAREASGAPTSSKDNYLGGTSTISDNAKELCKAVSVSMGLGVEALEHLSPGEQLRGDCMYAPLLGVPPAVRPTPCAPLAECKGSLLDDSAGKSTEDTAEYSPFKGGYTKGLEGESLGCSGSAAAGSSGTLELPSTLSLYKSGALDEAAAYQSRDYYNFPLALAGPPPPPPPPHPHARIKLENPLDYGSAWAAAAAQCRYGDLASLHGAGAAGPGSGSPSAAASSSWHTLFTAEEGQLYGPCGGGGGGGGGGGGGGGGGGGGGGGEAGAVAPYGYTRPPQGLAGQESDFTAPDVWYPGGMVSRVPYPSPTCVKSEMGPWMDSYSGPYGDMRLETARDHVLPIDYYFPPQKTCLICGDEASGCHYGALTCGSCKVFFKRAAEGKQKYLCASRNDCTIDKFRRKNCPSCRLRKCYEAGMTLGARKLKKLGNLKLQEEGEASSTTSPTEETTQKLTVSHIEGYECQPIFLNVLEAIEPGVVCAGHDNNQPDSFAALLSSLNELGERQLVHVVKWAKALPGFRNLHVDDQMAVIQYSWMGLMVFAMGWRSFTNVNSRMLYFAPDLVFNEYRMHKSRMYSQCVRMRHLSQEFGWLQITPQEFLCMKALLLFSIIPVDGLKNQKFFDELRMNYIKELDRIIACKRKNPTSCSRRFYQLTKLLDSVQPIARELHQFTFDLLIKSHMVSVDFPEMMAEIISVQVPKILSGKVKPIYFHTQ
Chain of human Caspase 2 (CASP2), CASP2 (gene 835) (P42575 whole entry, looked up): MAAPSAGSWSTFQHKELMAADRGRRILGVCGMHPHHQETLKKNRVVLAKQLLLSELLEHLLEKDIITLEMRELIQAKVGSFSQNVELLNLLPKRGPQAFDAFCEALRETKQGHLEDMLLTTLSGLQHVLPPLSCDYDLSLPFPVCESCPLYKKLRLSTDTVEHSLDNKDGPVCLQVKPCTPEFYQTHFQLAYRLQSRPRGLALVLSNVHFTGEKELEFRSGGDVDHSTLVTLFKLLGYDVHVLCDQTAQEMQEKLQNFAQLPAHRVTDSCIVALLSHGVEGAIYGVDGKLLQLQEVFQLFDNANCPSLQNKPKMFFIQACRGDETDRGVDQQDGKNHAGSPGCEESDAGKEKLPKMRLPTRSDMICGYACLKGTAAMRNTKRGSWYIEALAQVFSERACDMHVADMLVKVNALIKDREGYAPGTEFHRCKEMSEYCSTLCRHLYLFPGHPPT
Chain of human Aurora Kinase A - serine/threonine-protein Kinase 6 (AurA), AURKA (gene 6790) (O14965 whole entry, looked up): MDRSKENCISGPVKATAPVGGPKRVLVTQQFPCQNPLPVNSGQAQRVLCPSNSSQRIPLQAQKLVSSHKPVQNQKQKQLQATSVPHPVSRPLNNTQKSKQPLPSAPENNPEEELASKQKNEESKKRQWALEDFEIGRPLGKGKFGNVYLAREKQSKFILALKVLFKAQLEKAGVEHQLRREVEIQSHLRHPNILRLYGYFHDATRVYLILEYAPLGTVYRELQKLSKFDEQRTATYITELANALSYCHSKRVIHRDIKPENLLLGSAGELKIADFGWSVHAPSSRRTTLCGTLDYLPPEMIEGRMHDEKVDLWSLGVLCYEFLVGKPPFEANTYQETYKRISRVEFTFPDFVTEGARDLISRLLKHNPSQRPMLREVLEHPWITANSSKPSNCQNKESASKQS

Take `FC(F)(F)C(F)(F)C(F)(F)C(F)(F)C(F)(F)C(F)(F)CC1CO1` (stereo unspecified): the compound was classed as inactive in experiment [1] and in [2].
As for `CC(C)(C)[C@@H](O)[C@@H](Cc1ccc(Cl)cc1)n1cncn1`, the AC50 in experiment [3] is 5.35 µM (active); with rat CYP2B1, gene 24300, 1.35 µM (active); in experiment [4] it was 5.82 µM (active); in [5], 5.84 µM (active). The compound was called inactive in experiment [6].
As for `O=C(O)C(F)(OC(F)(F)C(F)(OC(F)(F)C(F)(OC(F)(F)C(F)(F)C(F)(F)F)C(F)(F)F)C(F)(F)F)C(F)(F)F` (stereo unspecified), the call in experiment [1] and in [2] was inactive.
In the case of `O=S(=O)(OCC(F)(F)F)C(F)(F)C(F)(F)C(F)(F)C(F)(F)F`, the outcome in experiment [1] and in experiment [2] was inactive.
Turning to `O=C(O)C(F)(F)C(F)(F)C(F)(F)C(F)(F)F`, the compound was classed as inactive in experiment [1] and in [2].
As for `O=C(CC(=O)C(F)(F)C(F)(F)F)C(F)(F)F`, the compound was classed as inactive in experiment [1] and in [2].
`S=C(S)NCCNC(=S)S.[Mn+2].[S-]C([S-])=NCCN=C([S-])[S-].[Zn+2]`: the call in experiment [3], in [7], in experiment [8], in experiment [10], in experiment [14] and in [6] was inactive. The result in experiment [18] was inactive. Also, the concentration at half-maximal activity (AC50) in [9] was 1.87 µM (active) and 1.32 µM (active) and 2.26 µM (active); in experiment [11], 3.99 µM (active) and 2.8 µM (active); in experiment [12] it was 9.13 µM (active) and 9.55 µM (active) and 21.4 µM (active); in experiment [13], 233 nM (active) and 815 nM (active); in experiment [14], 18.2 µM (active); in experiment [15], 11 µM (active) and 4.32 µM (active) and 18.9 µM (active). Moreover, the AC50 in [16] was 5.61 µM (active) and 263 nM (active); in experiment [17], 898 nM (active) and 519 nM (active); in experiment [19], 25 µM (active).
